# Laboratory results: PubChem BioAssay (Tox21)
# Values joined by “and” are separate entries in the source; they are usually repeats but may differ in a detail not shown here. Identical values can stand only once. Unmarked numbers belong to inactive results. Results filed as inconclusive are left out. Where a call stands in place of a potency, no number is given. Active and inactive are the calls of the source. Unless noted, calls follow the shape of the dose curve; as a rule, active = well fitted curve in the direction sought with a large enough effect in the repeat runs; inconclusive = weak or mixed curves; inactive = no such curve, though single readings can be large; an effect the other way counts as inactive or inconclusive.
# Key:
# [1] = qHTS assay for small molecule agonists of the p53 signaling pathway (AID 651631; calls by dose curve; also: potency is read from the fitted curve at half-maximal effect; nearly all actives have a fitted effect of over 15% in size)
# Procedure, shortened: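 HCT-116 cells carrying a stable p53 response element–beta-lactamase reporter were plated, rested 5 h at 37 °C, then exposed to compound in DMSO for 16 h at 37 °C; reporter activity was read as FRET substrate fluorescence after 2 h at room temperature.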
# [2] = qHTS assay for small molecules that induce genotoxicity in human embryonic kidney cells expressing luciferase-tagged ATAD5 (AID 651632); also: nearly all actives have a fitted effect of over 15% in size
# Procedure, shortened: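 HEK293T cells carrying a luciferase reporter tagged to ATAD5 were exposed to compound or DMSO vehicle for 16 hr at 37C, 5% CO2. Amplite was added, and after 30 min at room temperature luciferase activity was read as a marker of ATAD5 induction.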
# [3] = qHTS assay for small molecule disruptors of the mitochondrial membrane potential - cell viability (AID 720634; calls by dose curve; also: nearly all actives have a fitted effect of over 20% in size; also: potency is read from the fitted curve at half-maximal effect)
# Procedure, shortened: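 HepG2 cells seeded overnight at 37 C, then exposed to compound or DMSO for 1 hr at 37 C, 5% CO2. m-MPI dye added, then CellTiter-Glo for 30 min at room temperature; viability read as ATP luminescence.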
# [4] = qHTS assay for small molecule disruptors of the mitochondrial membrane potential (AID 720635); also: potency is read from the fitted curve at half-maximal effect
# Procedure, shortened: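 HepG2 cells (2,000/well) attached overnight at 37C, then took compound for 1 hr at 37C, 5% CO2. Mito-MPS dye was added for 30 min; fluorescence was read at 490/535 nm (monomers) and 540/590 nm (aggregates).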
# [5] = qHTS assay to test for compound auto fluorescence at 590 nm (red) in HepG2 cells (AID 720674)
# Procedure, shortened: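 Rose Bengal sodium served as the red fluorophore standard. HepG2 monolayers (overnight attachment, MEM with 10% FBS) were exposed to test compounds for 1 hr at 37 C and read at Ex 540/Em 590 nm.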
# [6] = qHTS assay to test for compound auto fluorescence at 535 nm (green) in HepG2 cells (AID 720675); also: potency is read from the fitted curve at half-maximal effect
# [7] = qHTS assay to test for compound auto fluorescence at 460 nm (blue) in HEK293 cells (AID 720678)
# Procedure, shortened: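 Intrinsic compound fluorescence is recorded in live HEK293 cultures after overnight incubation at 37C, 5% CO2, using excitation 405 nm and emission 460 nm. Values are referenced to triamterene.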
# [8] = qHTS assay to test for compound auto fluorescence at 590 nm (red) in HEK293 cells (AID 720679)
# Procedure, shortened: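 Red autofluorescence, HEK293 cells: 2,000 cells/well; attach 4-5 hr 37C; add 23 nL cpd or DMSO; incubate o/n 37C 5% CO2; read Ex540/Em590; Rose Bengal sodium reference.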
# [9] = qHTS assay for small molecule agonists of the p53 signaling pathway - cell viability (AID 651633; calls by dose curve; also: nearly all actives have a fitted effect of over 30% in size; also: potency is read from the fitted curve at half-maximal effect)
# Procedure, shortened: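 p53RE-bla cells, seeded at 4,000 per well and rested 5 h at 37 C/5% CO2, received compounds in DMSO for 16 h at 37 C. CellTiter-Glo was then added, and luminescence was read after 30 min at room temperature to gauge cytotoxicity.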
# [10] = qHTS assay for small molecules that induce genotoxicity in human embryonic kidney cells expressing luciferase-tagged ATAD5 - cell viability (AID 651634; calls by dose curve; also: nearly all actives have a fitted effect of over 25% in size; also: potency is read from the fitted curve at half-maximal effect)
# Procedure, shortened: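 HEK293T cells expressing luciferase-tagged ATAD5 were exposed to compound or DMSO for 15.5 hr at 37C, 5% CO2. Viability was then read as live-cell protease activity by CellTiter-Fluor fluorescence after 30 min at 37C.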
Structure (SMILES),Potency [1],Potency [2],Potency [3],Potency [4],Potency [5],Potency [6],Potency [7],Potency [8],Potency [9],Potency [10]
O=C1C=CC(=O)N1,49.8 µM (active),inactive,49.8 µM (active),28 µM (active),inactive,inactive,inactive,inactive,,
CCC(N)(CO)CO,,inactive,inactive,inactive,inactive,inactive,inactive,inactive,inactive,inactive
CCCCCCCC/C=C\CCCCCCCCOCCO,,inactive,79.4 µM (active),1.78 µM (active),inactive,inactive,inactive,inactive,31.6 µM (active),39.8 µM (active)
COC(=O)C1=C(C)NC(C)=C(C(=O)OCC(C)C)C1c1ccccc1[N+](=O)[O-] (stereo not given),,inactive,inactive,11.9 µM (active) and 43.3 µM (active),inactive,inactive,inactive,inactive,inactive,29.8 µM (active) and 48.6 µM (active)
Nc1ccc(N)c2ccccc12,,inactive,13.7 µM (active),0.153 µM (active),inactive,8.91 µM (active),inactive,inactive,15.3 µM (active),15.3 µM (active)
[Cl][Bi]([Cl])([c]1ccccc1)([c]1ccccc1)[c]1ccccc1,24.2 µM (active),,,43 µM (active),inactive,inactive,inactive,inactive,21.6 µM (active),60.8 µM (active)
O=C1CCCc2c1cc1ccc3cccc4ccc2c1c34,55.1 µM (active),,,8.74 µM (active),inactive,inactive,inactive,inactive,inactive,inactive
CCCCCCCCOc1ccccc1C(=O)Nc1ccc(C(=O)OCC[N+](C)(CC)CC)cc1,,inactive,inactive,31.2 µM (active),inactive,inactive,inactive,,23.7 µM (active),inactive
CO[Si](CCCNc1ccccc1)(OC)OC,,inactive,inactive,inactive,inactive,inactive,inactive,inactive,inactive,inactive
CC(C)OC(=O)c1cc2c(OCC(O)CNC(C)(C)C)cccc2[nH]1 (stereo not given),,inactive,inactive,inactive,inactive,inactive,inactive,inactive,inactive,inactive
CC(C)=CCOc1ccc(/C=C/C(=O)c2ccc(OCC=C(C)C)cc2OCC(=O)O)cc1,,inactive,inactive,23.7 µM (active),inactive,inactive,,,10.6 µM (active),inactive
CCc1cc(SCc2sc(-c3ccc(C(F)(F)F)cc3)nc2CN2CCN(c3ccc(OC)cc3)CC2)ccc1OCC(=O)O,,inactive,inactive,19.3 µM (active),inactive,inactive,,,9.69 µM (active),48.6 µM (active)
O=c1[nH]cnc2nc[nH]c12,,inactive,inactive,inactive,inactive,inactive,,,inactive,inactive
COc1ccc(C(=O)/C(Br)=C\C(=O)O)cc1,10.6 µM (active) and 21.7 µM (active),,inactive,inactive,inactive,inactive,inactive,,inactive,
Cc1cc(O)c(Cl)c(C)c1Cl,,inactive,54.5 µM (active),1.93 µM (active),inactive,inactive,inactive,,68.6 µM (active),61.1 µM (active)
CCCC(c1cc(C(C)(C)C)c(O)cc1C)c1cc(C(C)(C)C)c(O)cc1C,,inactive,39 µM (active),3.9 µM (active),inactive,inactive,inactive,inactive,17.4 µM (active),31 µM (active)
NC(=O)CC[C@@H]1NC(=O)[C@H](Cc2ccccc2)NC(=O)[C@H](Cc2ccc(O)cc2)NC(=O)CCSSC[C@@H](C(=O)N2CCC[C@H]2C(=O)N[C@@H](CCCN=C(N)N)C(=O)NCC(N)=O)NC(=O)[C@H](CC(N)=O)NC1=O,,inactive,inactive,inactive,inactive,inactive,inactive,,inactive,inactive
CCCC1O[C@@H]2C[C@H]3[C@@H]4CCC5=CC(=O)C=C[C@]5(C)[C@H]4[C@@H](O)C[C@]3(C)[C@]2(C(=O)CO)O1 (stereo not given in full),,inactive,inactive,inactive,inactive,inactive,inactive,inactive,inactive,inactive
CCc1oc2ccccc2c1C(=O)c1cc(Br)c(O)c(Br)c1,,inactive,,5.96 µM (active),inactive,inactive,inactive,inactive,26.6 µM (active),inactive
C[C@]12CCC(=O)C=C1CC[C@@H]1[C@@H]2[C@@H](O)C[C@@]2(C)[C@H]1CC[C@]2(O)C(=O)COC(=O)CCC(=O)O,,inactive,inactive,,inactive,inactive,inactive,inactive,inactive,inactive
Cc1[nH]cnc1C[C@H]1CCc2c(C)c3ccccc3n2C1=O,,inactive,inactive,,inactive,inactive,inactive,inactive,inactive,inactive
CCCCCCCCCCCCCCCCCC[N+](C)(C)C,,inactive,,48.7 µM (active),inactive,inactive,inactive,inactive,61.3 µM (active),61.3 µM (active)
